Assay outcomes (PubChem BioAssay)
D3 antag – antagonists of human D3 dopamine receptor. 360,000 tested, 2.5% active. max response, negative = inhibition, %. D3R cells, DiscoveRx beta-arrestin luminescence, antagonist mode; stronger effect = lower value. AID 652054. P35462; in the data active = max response below about -50%; inconclusive = no clear call, values can overlap the other calls
Target sequence (P35462 whole entry, looked up): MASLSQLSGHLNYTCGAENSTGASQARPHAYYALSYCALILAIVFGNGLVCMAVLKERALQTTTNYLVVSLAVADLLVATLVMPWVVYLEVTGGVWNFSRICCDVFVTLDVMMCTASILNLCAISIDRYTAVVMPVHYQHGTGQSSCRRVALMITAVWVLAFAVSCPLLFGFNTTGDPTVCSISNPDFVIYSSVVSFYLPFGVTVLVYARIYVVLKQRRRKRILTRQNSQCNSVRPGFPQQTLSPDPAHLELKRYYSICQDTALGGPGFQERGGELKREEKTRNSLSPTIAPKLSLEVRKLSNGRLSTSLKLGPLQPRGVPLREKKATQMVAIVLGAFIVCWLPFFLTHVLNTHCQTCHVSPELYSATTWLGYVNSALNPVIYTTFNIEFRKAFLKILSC
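Cells plated overnight at 1500 cells/well, then exposed to library compounds with dopamine controls for 90 minutes at 37 degrees C. DiscoveRx reagent added for 30–60 minutes at room temperature; luminescence read, quantitative HTS format.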
IL1B secr inh – blocks inflammasome-driven IL-1 beta release. THP-1 LPS/ATP IL-1B secretion, AlphaLISA, 16 h; stronger effect = lower value. activity change, % at 57.5 µM. 360,000 tested, 4.7% active; in the data active = activity change below about -50%; inconclusive = mostly about -30% to -49%
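Secreted IL-1B measured by AlphaLISA bead assay after 16 h compound exposure of THP-1 cells; compounds (final up to 57.5 uM) added 1 h before LPS (250 ng/mL) and ATP (1.25 mM) stimulation; lower signal means less secretion.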
ATXN viability – viability counter-screen for ATXN expression inhibitors; S2 cells (HEK-293 line with an ATXN2-luciferase reporter) viability, CellTiter-Fluor protease fluorescence, 24 h; Potency, µM (series often up to 56.7 µM), actives largely listed as cytotoxic; 400,000 tested, 0.49% active; also: nearly all actives have a fitted effect of over 40% in size
Integrin act MD – activates integrin-mediated alleviation for muscular dystrophy | alpha7betagal myoblasts, beta-gal FDG fluorescence, 48 h | Potency, µM (highest dose often 38.3 µM), hits mostly activators | 350,000 tested, 0.064% active; also: nearly all actives have a fitted effect of over 60% in size
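Alpha7betagal+/- myoblasts (passage 13) were plated 16-24 hr, then exposed to compounds (1:260 dilution of DMSO stock) for 48 hours at 37C. After MPER lysis, β-galactosidase reporter activity was read as FDG fluorescence (ex 480/em 540) after 30 minutes.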
DRD3 agonist – D3 dopamine receptor (human) agonism | D3R DiscoveRx beta-arrestin cells, luminescence, 90 min | 410,000 tested, 0.58% active | P35462 | AID 652048 | max activation, %; in the data active = max activation above about 30%
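Agonist-mode cell screen: cells plated at 1500/well and incubated overnight at 37 °C, then exposed to library compounds for 90 min at 37 °C. Detection reagent was added for 30–60 min at room temperature, and luminescence was read.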
ATXN2 expr inh – inhibitors of ATXN2 expression | HEK-293 ATXN2-luciferase reporter, luminescence, 24 h | Potency, µM (titrated, usually from 57 µM), hits mostly inhibitors | 360,000 tested, 0.72% active | AID 1745845; also: nearly all actives have a fitted effect of over 55% in size
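qHTS (up to 57 uM final) was run with 24 h compound exposure of reporter cells at 37 °C. Each well was multiplexed: SteadyGlo luminescence measured ATXN2-luciferase expression after a fluorogenic Gly-Phe-AFC viability readout (25 uM final).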
A number is an active result. An excerpt weighted towards active compounds, which were near 7% of everything screened. Unless noted, calls follow the shape of the dose curve; as a rule, active = well fitted curve in the direction sought with a large enough effect; inconclusive = small, poorly fitted or top-dose-only effect, or another doubt; inactive = no such curve, though single readings can be large; an effect the other way counts as inactive or inconclusive.

How did O=C(CCCC(=O)c1ccccc1)Nc1ccc(F)cc1 do in these assays?
D3 antag: inactive; IL1B secr inh: inactive; ATXN viability: inactive; Integrin act MD: inactive; DRD3 agonist: inactive; ATXN2 expr inh: inactive

What do the screens show for `COc1ccc(O)c(C(=O)c2coc(=N)c(C(=O)Nc3ccc(SC(F)F)cc3)c2)c1`?
D3 antag: inactive; IL1B secr inh: -54.4; Integrin act MD: inactive; DRD3 agonist: inactive; ATXN2 expr inh: inactive

What do the screens show for `O=C(CNC(=O)c1ccco1)OCC(=O)c1ccc([N+](=O)[O-])cc1`?
D3 antag: inactive; IL1B secr inh: -76.5; ATXN viability: inactive; Integrin act MD: inactive; DRD3 agonist: 32.3; ATXN2 expr inh: inactive

Results for COC(=O)C1N[C@@H]([C@@H](NC(=O)COc2ccccc2)C(=O)NCc2ccccc2)SC1(C)C (stereo partly drawn) ?
D3 antag: inactive; IL1B secr inh: inactive; ATXN viability: inactive; Integrin act MD: inactive; DRD3 agonist: inactive; ATXN2 expr inh: inactive

Results for O=C(CCl)N(CCc1ccccc1)CCc1ccccc1 ?
D3 antag: inactive; IL1B secr inh: -103; ATXN viability: inconclusive; Integrin act MD: inactive; DRD3 agonist: inactive; ATXN2 expr inh: inconclusive

How did CC(C)CN(C(=O)COc1ccc(Br)cc1C=O)C1CCS(=O)(=O)C1 (stereo not drawn) do in these assays?
D3 antag: inactive; IL1B secr inh: inactive; ATXN viability: inactive; Integrin act MD: inactive; DRD3 agonist: inactive; ATXN2 expr inh: inactive

What do the screens show for `CN(C)c1ccc(CN2CCC(C(=O)NC(c3ccc(F)cc3)c3ccc4ccccc4n3)CC2)cc1` (stereo not drawn)?
D3 antag: -82; IL1B secr inh: -54; ATXN viability: inconclusive; DRD3 agonist: inactive; ATXN2 expr inh: inconclusive

What do the screens show for `O=C(CCl)Nc1ccccc1C(=O)Nc1ccc2c(c1)OCO2`?
D3 antag: inactive; IL1B secr inh: -97; ATXN viability: inactive; Integrin act MD: inactive; DRD3 agonist: inactive; ATXN2 expr inh: inactive

What do the screens show for `Cc1ccc(-n2c(C)cc(/C=C(\C#N)C(=O)Nc3ccc(C)c(C)c3)c2C)cc1`?
ATXN viability: inactive; DRD3 agonist: inactive; ATXN2 expr inh: inactive

How did CC(=O)Nc1cccc(Oc2nc(NC(C)C)nc3cc(-c4ccccc4)sc23)c1 do in these assays?
D3 antag: inactive; IL1B secr inh: -63; ATXN viability: inconclusive; DRD3 agonist: inactive; ATXN2 expr inh: inconclusive

What do the screens show for `CCCCOCCCNC(=O)C[C@@H]1C[C@@]2(C(=O)OCC)CCC=C2N(Cc2ccc(Cl)cc2Cl)C1=O`?
D3 antag: inactive; IL1B secr inh: -89; ATXN viability: inconclusive; DRD3 agonist: inactive; ATXN2 expr inh: inconclusive

Results for CCN1CCN(CC(=O)N2N=C(c3cccs3)CC2c2ccc(OC)c(OC)c2)C(=O)C1=O (stereo not drawn) ?
D3 antag: inactive; IL1B secr inh: inactive; ATXN viability: inactive; Integrin act MD: inactive; DRD3 agonist: inactive; ATXN2 expr inh: inactive

What do the screens show for `CC(OC(=O)c1cccs1)C(=O)NC1CC1` (stereo not drawn)?
D3 antag: inactive; IL1B secr inh: inactive; ATXN viability: inactive; Integrin act MD: inactive; DRD3 agonist: inactive; ATXN2 expr inh: inactive

What do the screens show for `Fc1ccccc1-c1nc(NC2CCCC2)c2ccccc2n1`?
D3 antag: inactive; IL1B secr inh: -53; ATXN viability: inconclusive; Integrin act MD: inactive; DRD3 agonist: inactive; ATXN2 expr inh: inactive

Results for COc1ccccc1Nc1nc(-c2c(C)nc3ncccn23)cs1 ?
D3 antag: inactive; IL1B secr inh: -99; ATXN viability: inconclusive; Integrin act MD: inactive; DRD3 agonist: inactive; ATXN2 expr inh: inactive

Results for COc1cccc(CNn2cnnc2)c1OCc1ccc(F)cc1 ?
D3 antag: inactive; IL1B secr inh: inactive; ATXN viability: inactive; Integrin act MD: inactive; DRD3 agonist: inactive; ATXN2 expr inh: inactive

Results for O=C1c2cccc(OCc3ccc(F)cc3)c2CCN1Cc1ccccc1 ?
D3 antag: inactive; IL1B secr inh: -57; ATXN viability: inactive; Integrin act MD: inactive; DRD3 agonist: inactive; ATXN2 expr inh: inactive

How did CCN(CC)S(=O)(=O)c1ccc(C)c(NC(=S)N2CCN(c3ccccn3)CC2)c1 do in these assays?
D3 antag: inactive; IL1B secr inh: -72.6; ATXN viability: inactive; Integrin act MD: inactive; DRD3 agonist: inactive; ATXN2 expr inh: inconclusive

What do the screens show for `Cc1ccccc1N1C(=O)c2cccc3c(N(C)CCO)ccc(c23)C1=O`?
D3 antag: inactive; IL1B secr inh: inconclusive; ATXN viability: inactive; Integrin act MD: inactive; DRD3 agonist: inactive; ATXN2 expr inh: inactive

How did CCOC(=O)C1=C(c2ccccc2)NC(=O)N(C(C)=O)C1c1cccc([N+](=O)[O-])c1 (stereo not drawn) do in these assays?
D3 antag: inactive; IL1B secr inh: inactive; ATXN viability: inactive; Integrin act MD: inactive; DRD3 agonist: inactive; ATXN2 expr inh: inactive

What do the screens show for `O=C(CSc1nnc2n1CCCCC2)NCc1ccccc1`?
D3 antag: inactive; IL1B secr inh: inactive; ATXN viability: inactive; Integrin act MD: inactive; DRD3 agonist: inactive

How did CC1CCCCN1Cc1c(C#N)c2ccccc2n1C (stereo not drawn) do in these assays?
D3 antag: -65.9; IL1B secr inh: inactive; ATXN viability: inactive; Integrin act MD: inactive; DRD3 agonist: inactive; ATXN2 expr inh: inactive

What do the screens show for `COC(=O)c1ccc2[nH]c3cccc(/C(=C/c4ccccc4)c4ccccc4)c3c2c1`?
D3 antag: inactive; IL1B secr inh: -58; Integrin act MD: inactive; DRD3 agonist: inactive; ATXN2 expr inh: inconclusive

What do the screens show for `C=CCn1c(=N)n(CC(O)COc2ccccc2OC)c2ccccc21` (stereo not drawn)?
D3 antag: inactive; IL1B secr inh: inconclusive; ATXN viability: inactive; Integrin act MD: inactive; DRD3 agonist: inactive; ATXN2 expr inh: inactive

How did CC1CCN(CC(CS(=O)(=O)c2ccc([N+](=O)[O-])cc2)N2CCC(C)CC2)CC1 (stereo not drawn) do in these assays?
D3 antag: inactive; IL1B secr inh: -76; ATXN viability: inactive; Integrin act MD: inactive; DRD3 agonist: inactive; ATXN2 expr inh: inactive

How did COc1ccc(S(=O)(=O)N2CCN(Cc3ccccc3OC)CC2)cc1 do in these assays?
D3 antag: inactive; IL1B secr inh: inactive; ATXN viability: inconclusive; Integrin act MD: inactive; DRD3 agonist: inactive

How did CCCn1cc(S(=O)(=O)c2ccc(OC)cc2)c(=O)c2cc(F)c(N3CCCC(C)C3)cc21 (stereo not drawn) do in these assays?
DRD3 agonist: inactive

How did O=C1OCCN1CCN(CN1C(=O)CCC1=O)CN1C(=O)CCC1=O do in these assays?
D3 antag: -57; IL1B secr inh: inactive; ATXN viability: inactive; Integrin act MD: inactive; DRD3 agonist: inactive; ATXN2 expr inh: inactive
